Over roughly 33,000 sequences, “E-score (-0.5 to 0.5)” has its median near -0.021; the highest 2% begin near 0.32. For the sample, the highest values were picked, then their nearest neighbours and some sequences at random.
Each sequence was assayed against T1, Zap1 (UniProt P47043) (assay: PBM E-score (8-mer binding enrichment) (E-score (-0.5 to 0.5)); higher = stronger / more preferred TF binding). Details: protein concentration: 200 nM; construct: GST-full length.
T1 sequence: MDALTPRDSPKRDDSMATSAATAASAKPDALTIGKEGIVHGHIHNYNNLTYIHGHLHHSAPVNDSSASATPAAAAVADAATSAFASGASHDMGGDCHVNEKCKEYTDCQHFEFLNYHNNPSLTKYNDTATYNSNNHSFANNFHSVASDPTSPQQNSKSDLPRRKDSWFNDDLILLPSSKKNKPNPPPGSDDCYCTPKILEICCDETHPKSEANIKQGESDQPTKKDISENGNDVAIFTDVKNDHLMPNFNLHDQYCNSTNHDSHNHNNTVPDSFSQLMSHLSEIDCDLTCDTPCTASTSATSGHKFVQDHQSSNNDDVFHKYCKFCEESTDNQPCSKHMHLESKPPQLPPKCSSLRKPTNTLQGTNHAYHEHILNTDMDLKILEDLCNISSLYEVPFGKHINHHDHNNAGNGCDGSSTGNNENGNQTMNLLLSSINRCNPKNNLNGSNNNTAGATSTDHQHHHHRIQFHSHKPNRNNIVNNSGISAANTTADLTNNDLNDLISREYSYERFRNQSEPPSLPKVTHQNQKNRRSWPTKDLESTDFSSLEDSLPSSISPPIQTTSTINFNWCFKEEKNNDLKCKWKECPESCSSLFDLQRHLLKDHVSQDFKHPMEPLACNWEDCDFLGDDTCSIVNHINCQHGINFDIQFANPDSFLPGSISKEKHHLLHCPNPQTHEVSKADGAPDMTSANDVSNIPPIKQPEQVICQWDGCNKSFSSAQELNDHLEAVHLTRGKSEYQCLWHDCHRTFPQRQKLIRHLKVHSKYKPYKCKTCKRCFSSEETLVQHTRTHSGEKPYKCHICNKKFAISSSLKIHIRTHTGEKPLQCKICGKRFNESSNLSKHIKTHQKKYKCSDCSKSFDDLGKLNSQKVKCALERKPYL
Procedure: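 Universal 'all 10-mer' protein binding microarrays (Agilent AMADID 015681) probed with GST-tagged S. cerevisiae TFs (full-length or DBD) made by in vitro transcription/translation (PURExpress), about 100-200 nM. Bound TF was detected with fluorescent anti-GST. Each ungapped 8-mer (which stands for itself and its reverse complement) is scored by the PBM enrichment score (E-score), a modified Wilcoxon-Mann-Whitney statistic from -0.5 to +0.5, computed with the Universal PBM Analysis Suite. Scale: above 0.35 generally sequence-specific binding.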

Sequence | PBM E-score
AAGAGCAG | -0.247
GTAGCAAC | -0.0913
ACTACCAT | 0.269
CGAGAAAC | 0.0891
ATTGCGAA | -0.0714
CAGGGTAA | 0.354
GTTGGCCA | -0.015
CATGCGAC | 0.014
GGGGTAAC | 0.37
CCGGTGTC | 0.0219
ACCCTCAC | 0.251
TCACGCAA | 0.0552
GGGGTTTA | 0.126
AAGGTACC | 0.445
ATCGCTCA | -0.0114
CGATACCC | 0.275
CACCCCTG | -0.0914
AGTTAACA | 0.117
ATTAACCA | 0.246
GAGGGTTA | 0.45
TTAGAGAA | -0.0471
AGTTATAG | 0.148
TATTAATA | 0.0379
ACTTTAGC | -0.16
CCCCCGGG | 0.167

Sequence | PBM E-score
AATGACCG | 0.216
GTACTGTA | 0.0704
AGGTTACG | 0.459
TATATATA | 0.37
TCTTGGAA | 0.089
CTTAGAGC | 0.0313
ATCCAGAA | 0.159
AGGGTTGA | 0.271
GACAGTCA | -0.217
AAGGGAAC | 0.0495
GATACTGC | -0.126
CAACCCGC | 0.251
TAGCCTAA | -0.0154
CCCCTGCG | -0.17
GGTCATGA | 0.346
GGATAGAA | 0.0515
AAATAGCT | -0.141
CCAGAGTC | 0.0266
CTTCAAAA | 0.0592
ACTCGTGG | 0.0689
CCGGGTTC | 0.247
CTGGTTAA | 0.225
GGTTTTAC | 0.108
AAACCTGT | 0.0581
CGTACAGA | -0.231

Sequence | PBM E-score
TAACCTTA | 0.39
AAATGGTC | 0.207
ACCCACAA | 0.353
CGGGGTTA | 0.474
CACTCTGG | -0.151
AAATAACC | 0.42
AACCCTCC | 0.185
GGTAACAA | 0.38
GCAGGGAA | -0.0199
CGTAACCA | 0.441
CAGGCGAC | -0.117
TAGCAAAA | 0.0555
GTAAATCA | 0.207
ACAACCAC | 0.361
TACGACGA | -0.0483
GGTGGTGA | 0.23
GGGTACCC | 0.469
TCCCTGCA | 0.0185
AACCCTCG | 0.292
ACGGTGAA | -0.0282
CCTCTTCC | -0.127
GACTAGAC | -0.101
AATCAAAG | 0.0185
AATTAATT | 0.0914
CCCTAGAA | 0.177

Sequence | PBM E-score
GAAGGTGC | 0.0253
AAAACCAA | 0.209
CAGCTGGA | -0.131
AAAGGTCA | 0.449
GGTTAAAC | 0.356
AGCGGTTG | 0.216
ACCGTAAC | 0.331
CAGATTAC | 0.0563
AGACGGGC | -0.112
CCTATAGG | 0.346
CAGCGCAG | -0.221
ACCCTTCT | 0.272
AGTAAGAT | -0.0474
CAGGTTAC | 0.424
CCAACCCC | 0.224
AACCCCCG | -0.149
TATACTAA | 0.0714
ACCGTAAG | 0.101
CATACCCA | 0.221
TATAACCA | 0.45
AAGCGGGC | -0.335
AGTACCCA | 0.289
ATCCCTAG | 0.0856
AAAAGCGT | -0.06
AACCTTAA | 0.352

Sequence | PBM E-score
AGCCACCC | -0.108
CAAAGGTG | 0.0139
GAAACATC | -0.0445
CAGTGCAA | -0.0222
GGCAGACC | -0.192
CAGTATAA | 0.197
AGCCCTTG | -0.0802
ACTGGTTA | 0.405
CAAGTGTC | -0.0245
CAACTAAC | 0.21
GTAGGGAC | -0.0704
CACAACCG | 0.289
AGGTGCAA | 0.0924
ATACCTCC | -0.0021
AACAACCG | 0.1
AGGACCCT | 0.226
AACAGCAA | -0.0172
GTAACCAA | 0.417
GATGGCAA | -0.0776
CAAGGGTC | 0.355
CTTAACCA | 0.376
AACCGGTT | 0.348
TACCGTGA | 0.247
ACAAGAGA | -0.043
CGGATTCC | -0.0353

Sequence | PBM E-score
CAACGCGC | 0.0876
GCGGTTAC | 0.452
AAGGTACA | 0.223
CGAAGTCG | 0.0486
CATACAGC | -0.249
CTACCTTA | 0.327
GCCCCACC | 0.283
GAAATCGA | -0.0672
ACCCTCAT | 0.267
CTCTTGCA | -0.161
AAAACATA | 0.0671
CATGTGCA | 0.0255
CAGGTACG | 0.0402
AAATACCC | 0.328
ATGGAGCC | -0.222
ACCCACAC | 0.225
CACCCGGG | 0.129
CACGGGGA | -0.219
CGGGTCAG | 0.28
ATAAAGAT | 0.00332
TAAGGGCA | -0.0345
CGTGGCCA | 0.0519
ACATACCA | -0.0785
AGGGTCCG | -0.0112
AAGGGTGT | 0.316

Sequence | PBM E-score
CCTAACTA | 0.135
TAAGGGGA | 0.00031
CATAACCG | 0.395
ATTGAATG | 0.113
CGGGTACG | 0.0198
CGTACTCA | -0.0651
CGTCACGA | -0.0348
ACGTAACT | 0.0456
AGAGGCCG | -0.144
AACCTATA | 0.374
CCCTACGC | -0.17
CCCTTCAG | 0.122
CGTTACAA | 0.121
GTCGATGA | -0.149
GTTGGGAA | 0.0568
GGATAAAC | 0.149
GACCCATA | 0.259
ACCTAAGG | 0.185
GTAACAAC | 0.234
AGAACCCT | 0.321
AACCACAT | 0.234
AGGCCCAA | -0.0071
ACTAACTG | 0.126
